Laboratory results as given in PubChem BioAssay.
For part of these data: Entries with a potency or affinity are not part of this list. The source made the active and inactive calls. Unless noted, no rule for the calls is given here.

Legend:
[1] = antimalarial activity against Dd2 strain (AID 2302;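 active = growth inhibition above 50% at the single 2 µM test dose, taken to imply half-maximal potency below 2 µM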;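 also: 0% = DMSO untreated growth and 100% = chloroquine plus artemisinin killed control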); details: P. falciparum Dd2 in RBCs, LDH growth readout, 72 h; at 2 µM; hits give high values
[2] = HepG2 cytotoxicity, primary screen, cytotoxicity control for P. falciparum antimalarial project, cell-based, ATP luminescence (AID 2303;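 active = inhibition above 50%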;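 also: 0% = DMSO wells and 100% = digitonin-killed cells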); details: HepG2 viability, 24-48 h, at 10 µM, hits give high values
[3] = target: L-lactate dehydrogenase (Plasmodium falciparum (isolate CDC / Honduras)) (UniProt Q27743); test: PfLDH activity inhibition – cell lysate, 3D7 strain, counter-screen for P. falciparum growth inhibition project (AID 2304);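 also: 0% = vehicle and 100% = reference inhibitor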; details: P. falciparum 3D7 crude extract, LDH APAD/NBT absorbance; at 2 µM; hits give high values
[4] = inhibition of 3D7 malaria parasite growth – strain 3D7 (AID 2306);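 also: 0% = DMSO wells and 100% = chloroquine plus artemisinin control wells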; details: P. falciparum 3D7 erythrocytic growth, LDH absorbance, 72 h; at 2 µM; hits give high values
[5] = target: Calcium-dependent protein kinase 1 (Plasmodium falciparum (isolate 3D7)) (UniProt P62344); test: PfCDPK1 kinase inhibitors, biochemical, TCAMS library (AID 1159585; cut-off not given, nearly all actives have IC50 up to about 0.98 µM;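 also: inhibitors leave more ATP so luminescence rises with inhibition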); details: recombinant PfCDPK1, Kinase-Glo ATP depletion luminescence
[6] = target: Plasmodium falciparum protein kinase 6 (PK6, PF3D7_1337100) (UniProt Q8IDW1); test: PfPK6 kinase inhibitors, biochemical, TCAMS library (AID 1159586); details: recombinant PfPK6, Kinase-Glo ATP depletion luminescence
[7] = target: Protein kinase 7 (PK7), Plasmodium falciparum 3D7 (PF3D7_0213400) (UniProt Q7YTF7); test: inhibition of Plasmodium PK7 catalytic activity – biochemical, TCAMS antimalarial set, Kinase-Glo luminescence (AID 1159587); details: recombinant PfPK7, Kinase-Glo ATP depletion luminescence
[8] = target: Calcium-dependent protein kinase 4 (Plasmodium falciparum (isolate 3D7)) (UniProt Q8IBS5); test: PfCDPK4 kinase inhibitors, biochemical, TCAMS library (AID 1159588; cut-off not given, nearly all actives have IC50 up to about 0.91 µM); details: recombinant PfCDPK4, Kinase-Glo ATP depletion luminescence
Calcium-dependent protein kinase 4 (Plasmodium falciparum (isolate 3D7)), sequence (Q8IBS5 whole entry, looked up): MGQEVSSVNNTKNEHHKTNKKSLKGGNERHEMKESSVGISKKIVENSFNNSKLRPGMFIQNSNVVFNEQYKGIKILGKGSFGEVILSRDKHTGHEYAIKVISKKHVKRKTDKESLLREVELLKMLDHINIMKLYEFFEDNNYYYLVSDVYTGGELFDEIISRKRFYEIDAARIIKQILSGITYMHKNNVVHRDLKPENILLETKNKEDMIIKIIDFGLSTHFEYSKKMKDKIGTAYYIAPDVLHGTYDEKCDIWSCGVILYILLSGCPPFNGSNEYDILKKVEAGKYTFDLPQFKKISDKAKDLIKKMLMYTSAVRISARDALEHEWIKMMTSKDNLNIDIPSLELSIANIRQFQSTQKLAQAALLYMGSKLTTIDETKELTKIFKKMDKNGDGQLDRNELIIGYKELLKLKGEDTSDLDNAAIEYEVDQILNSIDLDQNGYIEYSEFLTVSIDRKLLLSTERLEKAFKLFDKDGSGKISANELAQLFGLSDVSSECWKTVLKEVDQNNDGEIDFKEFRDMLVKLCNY

Plasmodium falciparum protein kinase 6 (PK6, PF3D7_1337100), sequence (Q8IDW1 1-305): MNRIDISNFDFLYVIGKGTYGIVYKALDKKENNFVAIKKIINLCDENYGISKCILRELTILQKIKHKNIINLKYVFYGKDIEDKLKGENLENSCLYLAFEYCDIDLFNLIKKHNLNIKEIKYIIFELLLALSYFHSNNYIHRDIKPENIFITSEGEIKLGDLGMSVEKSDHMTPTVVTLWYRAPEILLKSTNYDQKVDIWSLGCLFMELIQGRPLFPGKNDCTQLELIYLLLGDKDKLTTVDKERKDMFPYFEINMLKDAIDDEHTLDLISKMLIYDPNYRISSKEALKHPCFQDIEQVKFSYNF
L-lactate dehydrogenase (Plasmodium falciparum (isolate CDC / Honduras)), sequence (Q27743 whole entry, looked up): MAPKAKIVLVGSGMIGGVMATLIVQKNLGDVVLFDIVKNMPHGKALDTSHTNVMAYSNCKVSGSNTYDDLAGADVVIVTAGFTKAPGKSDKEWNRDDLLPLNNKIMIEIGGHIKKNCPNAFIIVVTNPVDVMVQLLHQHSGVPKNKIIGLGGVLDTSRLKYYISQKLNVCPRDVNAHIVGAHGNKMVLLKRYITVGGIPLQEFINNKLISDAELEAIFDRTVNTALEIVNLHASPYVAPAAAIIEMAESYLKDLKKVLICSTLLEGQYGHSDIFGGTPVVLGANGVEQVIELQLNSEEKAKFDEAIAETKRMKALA
Protein kinase 7 (PK7), Plasmodium falciparum 3D7 (PF3D7_0213400), sequence (Q7YTF7 1-343): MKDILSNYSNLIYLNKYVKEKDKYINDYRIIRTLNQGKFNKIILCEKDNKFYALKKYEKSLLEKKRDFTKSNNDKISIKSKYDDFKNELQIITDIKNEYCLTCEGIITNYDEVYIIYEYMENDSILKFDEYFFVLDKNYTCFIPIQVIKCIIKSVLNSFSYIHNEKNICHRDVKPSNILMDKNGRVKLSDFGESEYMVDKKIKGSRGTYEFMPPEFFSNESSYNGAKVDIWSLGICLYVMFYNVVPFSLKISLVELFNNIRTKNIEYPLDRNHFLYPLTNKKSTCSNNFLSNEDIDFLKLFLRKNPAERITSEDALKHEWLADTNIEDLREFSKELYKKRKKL
Calcium-dependent protein kinase 1 (Plasmodium falciparum (isolate 3D7)), sequence (P62344 whole entry, looked up): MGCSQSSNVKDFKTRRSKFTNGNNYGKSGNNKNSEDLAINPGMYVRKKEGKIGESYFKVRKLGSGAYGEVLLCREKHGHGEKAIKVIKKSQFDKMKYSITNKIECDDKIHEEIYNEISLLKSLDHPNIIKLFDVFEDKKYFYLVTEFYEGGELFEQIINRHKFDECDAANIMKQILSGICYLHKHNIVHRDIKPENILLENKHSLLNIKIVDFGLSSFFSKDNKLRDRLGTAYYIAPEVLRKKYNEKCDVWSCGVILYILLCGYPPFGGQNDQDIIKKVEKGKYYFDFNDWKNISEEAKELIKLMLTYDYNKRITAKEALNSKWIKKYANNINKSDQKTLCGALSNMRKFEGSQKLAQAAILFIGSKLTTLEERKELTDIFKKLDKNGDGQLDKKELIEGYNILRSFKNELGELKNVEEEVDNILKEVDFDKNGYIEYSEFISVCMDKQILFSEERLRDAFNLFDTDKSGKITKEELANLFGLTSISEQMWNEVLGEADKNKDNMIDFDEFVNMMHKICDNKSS

Cc1ccc2c(=O)cc(CCc3cccc(F)c3F)n(CC(=O)N(Cc3ccc(-c4ccc(C(F)(F)F)cc4)cc3)C3CCN(C)CC3)c2n1
active: growth inhibition [1] 76% | growth inhibition [4] 86%
inactive: inhibition [2] 49% | inhibition [3] 0% | outcome [5] | outcome [6] | outcome [7] | outcome [8]

COc1cc2nc(NCCCO)nc(Nc3ccc(Oc4ccccc4)cc3)c2cc1OC
active: growth inhibition [1] 101% | growth inhibition [4] 101%
inactive: inhibition [2] 24% | inhibition [3] 0% | outcome [5] | outcome [6] | outcome [7] | outcome [8]

CCOc1ccc(N2CCN(CCCCNC(=O)c3ccc(NC(=O)c4ccc(Cl)cc4)cc3)CC2)c(OCC)c1
active: growth inhibition [1] 65% | growth inhibition [4] 102%
inactive: inhibition [2] 36% | inhibition [3] 2% | outcome [5] | outcome [6] | outcome [7] | outcome [8]

NC1=NC2(CCCCC2)N(OCCCCCCC2CCCCC2)C(N)=N1
inactive: growth inhibition [1] 49% | inhibition [3] -4% | outcome [5] | outcome [6] | outcome [7] | outcome [8]
active: inhibition [2] 77% | growth inhibition [4] 97%

CCCCCN1CCC(NC(=O)c2ccc(C(=O)Nc3ccc(C(C)C)cc3)cc2)C1 (configuration not stated)
active: growth inhibition [4] 95%
inactive: growth inhibition [1] 17% | inhibition [2] 38% | inhibition [3] 2% | outcome [5] | outcome [6] | outcome [7] | outcome [8]

COC(=O)c1ccccc1COc1ccc(CC2(NC(=O)[C@H](Nc3ccc(C#N)c4ccccc34)C(C)(C)C)CCCC2)cc1
active: growth inhibition [1] 82% | growth inhibition [4] 95%
inactive: inhibition [2] 1% | inhibition [3] 2% | outcome [5] | outcome [6] | outcome [7] | outcome [8]

COc1cc(-c2nnc(SCC(=O)Nc3cc(C)on3)n2C)cc(OC)c1O
inactive: growth inhibition [1] 2% | inhibition [2] 2% | inhibition [3] 5% | outcome [5] | outcome [6] | outcome [7] | outcome [8]
active: growth inhibition [4] 89%

CCOc1ccc(C(=O)Nc2ccc(-c3nc4ccccc4[nH]3)cc2)cc1[N+](=O)[O-]
active: growth inhibition [1] 70% | growth inhibition [4] 100%
inactive: inhibition [2] 22% | inhibition [3] 4% | outcome [5] | outcome [6] | outcome [7] | outcome [8]

O=C(Nc1cccc(-c2csc(-c3nc4ccccc4[nH]3)c2)c1)c1ccncc1
active: growth inhibition [1] 61% | inhibition [2] 64% | growth inhibition [4] 101%
inactive: inhibition [3] -1% | outcome [5] | outcome [6] | outcome [7] | outcome [8]

COc1ccc(CCN2CCC(NCc3cccc(N(C)C)c3)CC2)cc1
active: growth inhibition [4] 98%
inactive: growth inhibition [1] 7% | inhibition [2] 18% | inhibition [3] 2% | outcome [5] | outcome [6] | outcome [7] | outcome [8]

O=C(Cc1cccc(O)c1)NCC(Cc1ccc(O)cc1)c1ccccc1 (configuration not stated)
active: growth inhibition [1] 97% | growth inhibition [4] 91%
inactive: inhibition [2] -1% | inhibition [3] 3% | outcome [5] | outcome [6] | outcome [7] | outcome [8]

COc1cc(C(=O)N2N=C(c3c(-c4ccccc4)c4cc(Br)ccc4[nH]c3=O)CC2c2cccc([N+](=O)[O-])c2)cc(OC)c1OC (configuration not stated)
inactive: inhibition [2] 1% | inhibition [3] 4% | outcome [5] | outcome [6] | outcome [7] | outcome [8]
active: growth inhibition [1] 95% | growth inhibition [4] 93%

Cc1cccc(C(=O)NC(NC(=S)Nc2ccc([N+](=O)[O-])cc2)C(Cl)(Cl)Cl)c1 (configuration not stated)
inactive: inhibition [2] 14% | inhibition [3] -2% | outcome [5] | outcome [6] | outcome [7] | outcome [8]
active: growth inhibition [1] 66% | growth inhibition [4] 96%

CN(C)CCN(C)Cc1ccc(-c2ccc(NC(=O)c3cccc(Cl)c3)cc2)cc1
active: growth inhibition [1] 54% | inhibition [2] 50% | growth inhibition [4] 94%
inactive: inhibition [3] 1% | outcome [5] | outcome [6] | outcome [7] | outcome [8]

O=C(Nc1ccc(Cl)c(Cl)c1)Nc1ccc2nccc(N3CCNCC3)c2c1
inactive: inhibition [2] 18% | inhibition [3] -6% | outcome [5] | outcome [6] | outcome [7] | outcome [8]
active: growth inhibition [1] 62% | growth inhibition [4] 99%

CCCCCc1cc(OC(C)=O)c2c(c1)OC(C)(C)C=C2C1=CCN(Cc2ccccc2)CC1
inactive: inhibition [2] 14% | inhibition [3] -3% | outcome [5] | outcome [6] | outcome [7] | outcome [8]
active: growth inhibition [1] 88% | growth inhibition [4] 97%

COc1cc2nc(N3CCC(CNC(=O)c4cccc5cccnc45)CC3)nc(N)c2cc1OC
active: growth inhibition [4] 99%
inactive: growth inhibition [1] 33% | inhibition [2] 34% | inhibition [3] -2% | outcome [5] | outcome [6] | outcome [7] | outcome [8]

NC(=O)c1ccc(C(=O)Nc2cccc(-c3csc(-c4nc5ccccc5[nH]4)c3)c2)cc1
inactive: growth inhibition [1] 35% | inhibition [2] 14% | inhibition [3] -4% | outcome [5] | outcome [6] | outcome [7] | outcome [8]
active: growth inhibition [4] 100%

CCCCCCNC[C@@H](O)[C@H](Cc1ccccc1)NC(=O)c1cc(NCC)cc(N2CCCCS2(=O)=O)c1
inactive: inhibition [2] 5% | inhibition [3] -5% | outcome [5] | outcome [6] | outcome [7] | outcome [8]
active: growth inhibition [1] 98% | growth inhibition [4] 100%

C[C@@H]1CN(c2cnn(C/C=C/c3ccc(NC(=O)c4ccc([N+](=O)[O-])cc4)cc3)c(=O)c2Cl)C[C@H](C)N1
inactive: growth inhibition [1] 38% | inhibition [2] 22% | inhibition [3] -3% | outcome [5] | outcome [6] | outcome [7] | outcome [8]
active: growth inhibition [4] 96%

O=C(Nc1ccc(Cl)cc1)N1CCN(C2CCCCC2)CC1
inactive: growth inhibition [1] -6% | inhibition [2] 17% | inhibition [3] -3% | outcome [5] | outcome [6] | outcome [7] | outcome [8]
active: growth inhibition [4] 93%

COc1ccc2c(CCNc3nc(SC)ncc3C(=O)NCCc3ccc(F)cc3)c[nH]c2c1
inactive: growth inhibition [1] 49% | inhibition [2] 3% | inhibition [3] -1% | outcome [5] | outcome [6] | outcome [7] | outcome [8]
active: growth inhibition [4] 91%

CN(Cc1ccc(-c2ccc(C(F)(F)F)cc2)cc1)C(=O)Cn1c(CCc2cccc(F)c2F)cc(=O)c2ccc(OCC3CCCN3C)cc21 (configuration not stated)
active: inhibition [2] 100% | growth inhibition [4] 87%
inactive: growth inhibition [1] 37% | inhibition [3] -6% | outcome [5] | outcome [6] | outcome [7] | outcome [8]

COc1ccc2[nH]cc(C3CCN(CCC4CCN(C(=O)/C=C/c5ccc(Cl)c(Cl)c5)CC4)CC3)c2c1
active: growth inhibition [1] 56% | inhibition [2] 52% | growth inhibition [4] 101%
inactive: inhibition [3] 3% | outcome [5] | outcome [6] | outcome [7] | outcome [8]

O=S(=O)(ON=C1CCc2ccccc21)c1ccc(Cl)cc1
active: growth inhibition [1] 79% | growth inhibition [4] 100%
inactive: inhibition [2] -2% | inhibition [3] 3% | outcome [5] | outcome [6] | outcome [7] | outcome [8]

O=C(NCc1ccccc1)NC(CCCN1CCC(Oc2cccc(Cl)c2)CC1)c1ccc(Cl)c(Cl)c1 (configuration not stated)
inactive: inhibition [2] 15% | inhibition [3] 4% | outcome [5] | outcome [6] | outcome [7] | outcome [8]
active: growth inhibition [1] 57% | growth inhibition [4] 81%

Cc1cccc2[nH]c(-c3ccc(-c4ccc(CN5CCN(C6CCN(C)CC6)CC5)cc4)s3)nc12
active: growth inhibition [1] 101% | inhibition [2] 97% | growth inhibition [4] 101%
inactive: inhibition [3] -4% | outcome [5] | outcome [6] | outcome [7] | outcome [8]

CCOC(=O)c1ccc(-c2c(C(F)(F)F)noc2-c2cc(CC)c(OC)cc2O)o1
active: growth inhibition [1] 95% | growth inhibition [4] 100%
inactive: inhibition [2] -7% | inhibition [3] 1% | outcome [5] | outcome [6] | outcome [7] | outcome [8]

CN1CCC(Oc2ccc(CN3CC[C@H](NC(=O)c4ccc(Cl)c(Cl)c4)C3)c3ccccc23)C1 (some centres not stated)
inactive: inhibition [3] 3% | outcome [5] | outcome [6] | outcome [7] | outcome [8]
active: growth inhibition [1] 82% | inhibition [2] 52% | growth inhibition [4] 100%

CCNc1cc(C(=O)N[C@@H](Cc2ccccc2)[C@H](O)CN[C@H]2C[C@@H]3CC[C@H]2C3)cc(N2CCCCS2(=O)=O)c1
active: growth inhibition [1] 73% | growth inhibition [4] 99%
inactive: inhibition [2] -4% | inhibition [3] 1% | outcome [5] | outcome [6] | outcome [7] | outcome [8]

O=C(NCCCNc1nc2ccccc2[nH]1)c1cccc(OC(F)(F)F)c1
inactive: growth inhibition [1] 27% | inhibition [2] 12% | inhibition [3] -2% | outcome [5] | outcome [6] | outcome [7] | outcome [8]
active: growth inhibition [4] 102%

CCc1cn(CCc2ccccc2)c2ccc(C(=O)N[C@@H](Cc3ccccc3)[C@H](O)CNC(C)(C)CCCC(C)C)cc12
inactive: inhibition [3] 5% | outcome [5] | outcome [6] | outcome [7] | outcome [8]
active: growth inhibition [1] 99% | inhibition [2] 66% | growth inhibition [4] 98%

CCOc1ccc2nc(C)cc(NN=Cc3cccc([N+](=O)[O-])c3)c2c1
inactive: inhibition [2] 7% | inhibition [3] 0% | outcome [5] | outcome [6] | outcome [7] | outcome [8]
active: growth inhibition [1] 93% | growth inhibition [4] 101%

CN1CCN(CC(=O)Nc2ccc(-c3ccc(-c4nc5ccc(C(F)(F)F)cc5[nH]4)cc3)cc2)CC1
inactive: inhibition [2] 43% | inhibition [3] -3% | outcome [5] | outcome [6] | outcome [7] | outcome [8]
active: growth inhibition [1] 98% | growth inhibition [4] 101%

CCOc1cc(C)ccc1N1CCN(CCN2CCC(NC(=O)c3ccc(-c4ccc(C#N)cc4)cc3)CC2)CC1
active: growth inhibition [4] 84%
inactive: growth inhibition [1] 3% | inhibition [2] 9% | inhibition [3] -1% | outcome [5] | outcome [6] | outcome [7] | outcome [8]

CN(c1ccc(C(=O)N[C@@H](CCC(=O)O)C(=O)O)cc1)S(=O)(=O)c1ccc2nc(N)[nH]c(=O)c2c1
active: growth inhibition [4] 97%
inactive: growth inhibition [1] 3% | inhibition [2] 16% | inhibition [3] 2% | outcome [5] | outcome [6] | outcome [7] | outcome [8]

Cc1cccc2[nH]c(-c3ccc(-c4ccc(CNCCCN5CCCC5=O)cc4)s3)nc12
active: growth inhibition [4] 101%
inactive: growth inhibition [1] 43% | inhibition [2] 17% | inhibition [3] 2% | outcome [5] | outcome [6] | outcome [7] | outcome [8]

O=C1OC(c2cc3ccccc3n2S(=O)(=O)c2ccccc2)(c2cc3ccccc3n2S(=O)(=O)c2ccccc2)c2ccccc21
active: growth inhibition [1] 78% | growth inhibition [4] 95%
inactive: inhibition [2] 1% | inhibition [3] -1% | outcome [5] | outcome [6] | outcome [7] | outcome [8]

O=C(NCCN1CCCCC1)N1CCCN(c2ncnc3cc(-c4ccccc4)sc23)CC1
active: growth inhibition [1] 80% | growth inhibition [4] 89%
inactive: inhibition [2] 2% | inhibition [3] -1% | outcome [5] | outcome [6] | outcome [7] | outcome [8]
